Bioassay records: PubChem BioAssay, National Center for Advancing Translational Sciences (NCATS)
Shown is part of a subset that was picked to be rich in hits.
Pf Dd2 inh – qHTS Primary assay for Inhibitors of Plasmodium falciparum Dd2 growth in vitro | 4.3% of 120,000 active | P. falciparum Dd2 growth, SYBR Green, 72 h | Potency, µM (doses to about 28.9 µM), inactives show at the highest dose activity, negative = inhibition, hits mostly inhibitors | AID 1347417, 2020; active means well fitted inhibition curve with a large enough effect;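 further: plate controls were DMSO vehicle for no effect and reference drug for full effect; nearly all actives have a fitted effect of over 65% in size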
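Readout: SYBR Green fluorescence, 485 nm excitation, 535 nm emission, after ~16 h lysis at 37C. Before that, Dd2-infected red cells (2.5% hematocrit) grew 72 h with compound, 29 uM top final concentration.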
Active calls of the source: *; i = inactive; [ ] = another dose, or the depositor's remark. Potency means the concentration at half of the fitted maximal effect.

SMILES	Pf Dd2 inh
C[S+](=O)([O-])N1CCC2(CC(=O)Nc3ccccc3N2)C1 (stereo not given)	13.4%
Cc1ccc(-c2cccc(CN3CC4CCC(C3)N4c3ccc(C(F)(F)F)cc3)c2)c(C)c1	185.1%
CCCCc1nn(CC(=O)NCc2nc3c(s2)CCCC3)c(=O)n1CC	4.6%
CCOc1cc(=O)n2c(c1C(=O)Nc1ccccc1)CCCC2	26.6%
Cc1ccc(CNC(=O)N2CC(Oc3cccc(-c4nc(C)no4)c3)C2)cc1	7.0%[5.79 µM]
O=C1CNc2ccc(C(=O)NCc3cc4n(n3)CCCNC4)cc2N1	5.5%
Cc1cccc(C)c1OCC(=O)N(Cc1ccco1)Cc1ccco1	14.2%
O=C(Cn1ccn2nc(-c3ccc(F)cc3)c(CO)c2c1=O)Nc1ccccc1C(F)(F)F	-15.3%
CC1=NS(=O)(=O)N(CCCN2C(=O)c3ccccc3C2=O)C=C1C(=O)O	-7.1%
O=C(N[C@@H]1CCOC[C@H]1OCc1cscn1)c1ccc(Cl)s1	-15.8%
COc1ccc(Nc2ncnc3sc4c(c23)CCCC4)cc1	3.5%
COc1ccc(CNC2(Cc3cc(C(=O)N4CCCCC4)on3)COC2)cc1	i
CCc1ocnc1C(=O)N1CCC2(CC1)CC(c1ccccc1)CN(C)C2 (stereo not given)	-19.8%
CC(C)CC(=O)N1CCC2(C1)C(=O)N(C)c1ccccc12 (stereo not given)	4.2%
Cc1ccsc1C(=O)N1CCn2c(nnc2[C@@H]2C[C@@H](O)CN2Cc2ccccc2)C1	i
CN(Cc1ccc(F)cc1)C1CCCc2ccccc21 (stereo not given)	i
COc1ccc(Cn2ccc3nc(C)c(C(=O)Nc4ccc(F)cc4)cc3c2=O)cc1	5.8%
CCOC(=O)C1CCN(C(=O)c2ccc3c(c2)sc2nc(-c4ccc(OC)cc4)cn23)CC1	i
O=C(CCCc1ccccc1)Nc1cccc(-c2nnc3n2CCCC3)c1	4.47µM*
Cc1nn(Cc2ccccc2)c(C)c1[C@@H]1C=C[C@@H](NC(=O)CCC(=O)O)C1	-8.0%[44.1 µM]
COc1ccc(Cl)cc1NC(=O)CSc1nc2c([nH]c3ccccc32)c(=O)n1-c1ccccc1	4.47µM*
CN(C)C(=O)N1CCC(c2nc(C3CCOC3)no2)CC1 (stereo not given)	8.2%
CN1CC2(CCCN(Cc3cc4ccccc4n(C)c3=O)C2)OC1=O (stereo not given)	-22.2%
COc1cc2c(cc1OC)C(COc1ccccc1OC)N(C(=O)c1ccc(S(=O)(=O)N3CCCC3)cc1)CC2 (stereo not given)	11.2µM*
CC(C)(C)OC(=O)N1CCC(c2c(C(=O)NCc3ccccn3)cnn2-c2ccccc2Cl)CC1	i
O=C(NCC(c1cccnc1)N1CCN(c2ccccc2F)CC1)C(=O)Nc1ccc(F)cc1F (stereo not given)	3.16µM*
COc1ccc(C(=O)N2CCc3nnc([C@@H]4C[C@@H](O)CN4C(C)C)n3CC2)cn1	i
COCC1CN(C(C)=O)CC12CCN(Cc1cccc(C(F)(F)F)c1)CC2 (stereo not given)	-22.1%
O=C(Nc1cccc(Cl)c1F)N1CCC(OC2CCN(Cc3ccccc3)CC2)CC1	6.31µM*
Cc1noc(C)c1NC(=O)N[C@@H]1C[C@H](Cn2cc(-c3cccnc3)nn2)[C@@H](O)[C@H]1O	0.7%
